Results reported in PubChem BioAssay (NCI).
About 83,000 compounds went through this panel and 20% of them were active in at least one assay; those are over-represented in the sample as a whole.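 Percent growth is the endpoint: 0 to 100 indicates growth inhibition (40 means 60% inhibition), 0 means no net growth, and negative values indicate cell death.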 A number with no mark means an inactive call. The source made the active and inactive calls. Rule for the calls: active = growth percent below 10; inactive = the rest.

Assays:
Assay in all cases: NCI-60 one-dose screen, 48 h (100 = growth as untreated, 0 = no growth, -100 = all killed)
Conditions in all cases: 10 µM unless noted
HCT-15 colon = system: HCT-15 colon
HT29 colon = system: HT29 colon
SNB-75 CNS = system: SNB-75 CNS
SNB-19 CNS = system: SNB-19 CNS
U251 CNS = system: U251 CNS
SK-MEL-5 melanoma = system: SK-MEL-5 melanoma
LOX IMVI melanoma = system: LOX IMVI melanoma
SK-MEL-28 melanoma = system: SK-MEL-28 melanoma
PC-3 prostate = system: PC-3 prostate
UACC-62 melanoma = system: UACC-62 melanoma

Structure (SMILES)	growth (HCT-15 colon)	growth (HT29 colon)	growth (SNB-75 CNS)	growth (SNB-19 CNS)	growth (U251 CNS)	growth (SK-MEL-5 melanoma)	growth (LOX IMVI melanoma)	growth (SK-MEL-28 melanoma)	growth (PC-3 prostate)	growth (UACC-62 melanoma)
O=C1/C(=C/c2ccc(F)cc2)CN(Cc2cn(CCNc3ccnc4cc(Cl)ccc34)nn2)C/C1=C\c1ccc(F)cc1	-60.5% (active)	-79.2% (active)	50%	-74.4% (active)	-91.4% (active)	-100% (active)	-93.8% (active)	-79.7% (active)		
O=C1/C(=C/c2ccc(Cl)cc2)CN(Cc2cn(CCCNc3ccnc4cc(Cl)ccc34)nn2)C/C1=C\c1ccc(Cl)cc1	-74.2% (active)	-69.6% (active)	-4.46% (active)	-79.6% (active)	-91.9% (active)	-86.2% (active)	-86.2% (active)			
O=C(CCCCCCC(=O)Nc1ccc2c(c1)/C(=C/c1ccc[nH]1)C(=O)N2)NO	41.5%	8.62% (active)	53%	16.3%	-9.13% (active)	-75% (active)	-69.8% (active)	14.6%		
Cc1ccccc1-n1nnc(C(=O)Nc2nc(-c3ccccc3)c(-c3ccccc3)s2)c1C	67.3% [50 µM]	78.7% [50 µM]	5.92% [50 µM] (active)	49.5% [50 µM]	76.6% [50 µM]		80.7% [50 µM]	87.2% [50 µM]	63.2% [50 µM]	
Oc1cccc(Nc2nc(-c3ccccn3)cs2)c1	78.3%	112%	94.3%	98.8%	101%		93.9%	111%	94.5%	
N#Cc1c(O)c2c(c(O)c1C#N)C(=O)c1ccccc1C2=O	26.9%	0.694% (active)	145%	70.8%	3.42% (active)			5.91% (active)	14.3%	-17.3% (active)
COc1ccc(/C=C2\CN(Cc3cn(CCCNc4ccnc5cc(Cl)ccc45)nn3)C/C(=C\c3ccc(OC)cc3)C2=O)cc1	67.6%	14.6%	70.1%	72.9%	41.3%	52.7%	35.5%	80.5%		
O=C1CN2CCC1C/C2=C\c1ccnc2c(Cl)cccc12 (centres undefined)	82.6%	106%	85.5%	98.2%	98.4%	108%	96%	127%		
CCOc1ccc(/C=N\N2CCCCCC2)cc1OCC	62.1%	100%	85.2%	96.2%	86%	83.1%		95.5%		75.1%
Cc1ccc(N(CSc2ccc(Cl)cc2)CSc2ccc(Cl)cc2)cc1	67.2%	74.7%	106%	78.6%	47.8%		-10.1% (active)	102%	10.8%	60%
C[C@H]1C(=O)C23CCC1C[C@@]21O[C@@H]2C(C)(C)C=CC(=O)C23COC1=O	109%	110%	83.6%	100%	105%	103%	93.7%	111%		
COc1ccc(-c2nc(Nc3ccc(F)cc3)nc(Nc3ccc4c(c3)nc(C)n4Cc3ccccc3)n2)cc1	33.4%	8.87% (active)	68%	60.7%	39.2%	47.1%	38.9%	56.6%		
O=C1OCC2=C1C(c1ccc3c(c1)OCO3)CC(=O)N2c1cccc(Cl)c1 (centres undefined)	101%	97.5%	80.7%	93%	99.9%		98%	101%	102%	
COc1ccc(/C=N\N2CCOCC2)cc1OC1CCCC1	104%	106%	86.8%	95.8%	101%		101%	116%	101%	92.7%
Cc1nc2cc(Nc3nc(Nc4ccc(F)cc4)nc(-c4ccc(Cl)cc4)n3)ccc2n1Cc1ccccc1	64.4%	55.8%	65.2%	83.4%	69.7%	83.4%	76.6%	92.6%		
Cc1nc2cc(Nc3nc(N4CCCCC4)nc(N4CCOCC4)n3)ccc2n1Cc1ccccc1	21.3%	-8.67% (active)	-12.7% (active)	65.3%		54.9%	1.44% (active)		47.1%	32.1%

Structure (SMILES)	growth (HCT-15 colon)	growth (HT29 colon)	growth (SNB-75 CNS)	growth (SNB-19 CNS)	growth (U251 CNS)	growth (SK-MEL-5 melanoma)	growth (LOX IMVI melanoma)	growth (SK-MEL-28 melanoma)	growth (PC-3 prostate)	growth (UACC-62 melanoma)
COc1ccc(/C=C2\CN(Cc3cn(CCCNc4ccnc5cc(Cl)ccc45)nn3)C/C(=C\c3ccc(OC)c(OC)c3)C2=O)cc1OC	9.96% (active)	-40.1% (active)	42.6%	33%	0.724% (active)	5.86% (active)	-68.9% (active)	40.1%		
COc1cc(C(F)(F)F)ccc1-c1cc(-c2ccc(F)cc2)n[nH]1	73.3%	92.5%	74.4%	77.9%	80%		96.9%	102%	76%	83.9%
Nc1nc(N)c(C=Nc2ccc(Br)cc2)c(Nc2ccc(Br)cc2)n1	88.5%	101%	91.3%	99.8%	95.1%		81%	106%		87%
O=C(COc1cccc(/C=C2\COc3ccccc3C2=O)c1)c1ccccc1	33.1%	41.2%	71%	100%	60.9%		23.7%	97.2%		59.4%
Cc1nc2cc(Nc3nc(NCCO)nc(Nc4ccc(F)cc4)n3)ccc2n1Cc1ccccc1	100%	71.9%	102%	100%	86.3%	80.3%	81.9%	108%		
COc1ccc(Nc2[nH]n(C3=Nc4ccccc4Sc4ccccc43)c(=O)c2C#N)cc1	49.3%	68.7%	67.3%	73.5%	67%		54.6%	64.7%	41.4%	32.8%
CCSc1nnc2c3cc(Br)ccc3n(C)c2n1	96.7%	104%	92.6%	109%	101%		96%	123%	81%	103%
Cn1c2ccccc2c2nn(Cc3ccccc3)c(=O)nc21	94.6%	112%	77%	106%	106%		102%	126%	99.4%	108%
COc1cccc(-c2ccc3c(c2)C2CCN(Cc4ccccc4)C3C2)c1 (centres undefined)	57.8%	36.5%	77%	90.4%		99.4%	85.5%		66.5%	83.6%
COc1ccc(C2CC(c3cc(OC)c(OC)c(OC)c3)=NN2c2ccc(S(N)(=O)=O)cc2)cc1 (centres undefined)	66.8%	59.3%	33.1%	74%	53.2%		52.9%	76.9%		
O=C1c2ccccc2C(=O)c2c(Nc3ccc(CCO)cc3)ccc(O)c21	61.7%	57.4%	64.3%	84.8%	74.2%	86.7%	51.6%	44.8%		74.9%
CCCC1=NNC(=O)C1	103%	103%	93.8%	103%		104%	108%		91.1%	114%
Cc1nc2cc(Nc3nc(Nc4ccc(F)cc4)nc(N4CCN(C)CC4)n3)ccc2n1Cc1ccccc1	-34.3% (active)	-51.9% (active)	-20.4% (active)	44.2%		80.9%	-73.6% (active)	-67.4% (active)	19.7%	-65.4% (active)
Cn1c2c(cc(S(=O)(=O)c3ccccc3)c1=O)CCc1c-2cnn1-c1ccccc1Cl	95.9%	104%	92.5%	96.2%		105%	107%	104%	93.5%	93.4%
FC(F)(F)c1cc(CNc2nc(Cl)ncc2Br)cc(C(F)(F)F)c1	79.7%	98.4%	66.6%	107%		95.4%	98.4%	94%	80.2%	77.2%
ONc1nc(NO)c2[nH]cnc2n1	89.9%	109%	88.6%	112%		102%	26%	91%	69.2%	
